# Data reported in PubChem BioAssay (NCATS).
# Inconclusive results are not listed. Unmarked numbers belong to inactive results. Calls of active or inactive are those of the source. The call rests on the fitted dose curve; in most records, active means well fitted inhibition curve with a large enough effect; inconclusive means small, poorly fitted or top-dose-only effect; inactive means flat fitted curve, though single readings scatter.
# Experiment: P-glycoprotein substrates identified in KB-8-5-11 adenocarcinoma cell line, qHTS therapeutic library screen (AID 1346987); further: nearly all actives have a fitted effect of over 65% in size
# Conditions: KB-8-5-11 (P-gp overexpressing) viability, CellTiter-Glo, 72 h; series mostly up to 44.5 µM; activity change, negative = cytotoxicity: at the top concentration
# Outline: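 Steps: plate 500 KB-8-5-11 cells/well in DMEM + 10% FCS (colchicine removed); pin compounds in dose-response; incubate 72 h, 37 degree C, 5% CO2; add CellTiter-Glo, 5 min; read luminescence.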
# On the % scale 0 is the no-effect control and ±100 the full control effect; potency means the concentration at half of the fitted maximal effect.
SMILES,"activity change, negative = cytotoxicity",outcome,Potency
COc1ccc(CC2C(=O)NC(C)C(=O)N(C)C3Cc4ccc(cc4)Oc4cc(ccc4OC4OC(CO)C(O)C(O)C4O)CC(C(=O)NC(C)C(=O)NC(C)C(=O)N2C)N(C)C3=O)cc1 (stereo unspecified),-5.43% [at 9.29 µM],,
CC(C)(O)C1CCC(C)(C2CCC3(C)C4CCC5C(C)(C(=O)OC6OC(CO)C(O)C(O)C6O)C(O)CC(O)C56CC46CCC23C)O1 (stereo unspecified),-0.552% [at 17.3 µM],,
CC(C)O[C@@H]1O[C@H](CO)[C@@H](O)[C@H](O)[C@H]1O,6.53%,,
COC(=O)c1ccccc1O[C@@H]1O[C@H](CO)[C@@H](O)[C@H](O)[C@H]1O[C@@H]1O[C@@H](C)[C@H](O)[C@@H](O)[C@H]1O,,inactive [at 17.3 µM],
CC1(C)CC2=C3C=CC4C5(C)CCC(O)C(C)(C)C5CCC4(C)C3(C)CCC2(C)C(O)C1 (stereo unspecified),-3.24% [at 17.3 µM],,
C=C(C)C1CCC(C)C12CC(O)C1(C)OC1C2OC(=O)C(N)CCC(=O)O (stereo unspecified),8.63%,,
CN1CCc2nc(C(=O)N[C@@H]3C[C@@H](C(=O)N(C)C)CC[C@@H]3NC(=O)C(=O)Nc3ccc(Cl)cn3)sc2C1,9.48%,,
C=C1CCC[C@]2(C)CC[C@@H](C(=C)C(=O)O)[C@H](O)[C@@H]12,,inactive,
Nc1nc(-n2cc(C(=O)O)c(=O)c3cc(F)c(N4CC(O)C4)c(Cl)c32)c(F)cc1F,-8.8%,,
CC1=CC2/C=C(\C)CC[C@@H](O)[C@@H](O)[C@@H]3O[C@@H]3C(=O)[C@]23C(=O)N[C@@H](CC(C)C)[C@@H]3[C@@H]1C (stereo partly specified),-5.48% [at 17.3 µM],,
CC(C)(C)Nc1nc(Nc2ccc(C(N)=O)cc2)cc(N)c1C#N,,,2.06 µM (active)
